Compounds with a hit are over-represented: about 19% of the library has one in this group of screens.
DT40 TDP1 CPT: DT40-hTDP1 cell growth loss with CPT; chicken DT40 Tdp1-/-;hTDP1 cells + 20 nM CPT, ATP luminescence, 48 h; Potency, µM (doses to about 46.2 µM), inactives show at the top dose activity change, negative = growth inhibition, usual class: inhibitors; 420,000 tested, 12% active; AID 686979; further: potency means the concentration at half of the fitted maximal effect; nearly all actives have a fitted effect of over 55% in size
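Chicken DT40 Tdp1-/- cells complemented with human TDP1, 400 cells/well, exposed to compounds plus 20 nM camptothecin for at least 48 h at 37 C; viability read as ATP content by CellTiter-Glo luminescence.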
HT1080NT lethal: kills 2HG-producing HT-1080-NT fibrosarcoma cells; Potency, µM (series often up to 46.1 µM), without a hit: at the highest dose activity, negative = less viability, actives largely listed as cytotoxic; 360,000 tested, 1.6% active; AID 686970; HT-1080-NT fibrosarcoma viability, CellTiter-Glo ATP luminescence, 48 h;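 further: NT is the 2HG producing partner of a matched IDH1 knockdown line; potency means the concentration at half of the fitted maximal effect; 0% = DMSO-treated cells and -100% = media-only wells without cells; nearly all actives have a fitted effect of over 55% in size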
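HT-1080-NT; 750 cells/well; 5% FBS RPMI; 48 h compound, 37 degrees C; CellTiter-Glo luminescence; curve fitting and curve-class assignment.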
HT1080 IDH1KD tx: kills HT-1080 cells with IDH1 knockdown; HT-1080 IDH1 knockdown viability, ATP luminescence, 48 h; Potency, µM (titrated, usually from 46.1 µM), for inactives: top-dose activity, negative = toxicity, hits mostly cytotoxic; 360,000 tested, 2% active;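 further: potency means the concentration at half of the fitted maximal effect; 0% = DMSO wells and -100% = cell-free medium wells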
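Viability of IDH1-knockdown HT-1080 fibrosarcoma cells was assessed by CellTiter-Glo after 48 h at 37 °C with titrated compound; concentration-effect curves were classified by fit quality and response size.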
IL-1B inflam inh: blocks inflammasome-driven IL-1 beta release; THP-1 LPS/ATP IL-1B secretion, AlphaLISA, 16 h; hits give low values; 360,000 tested, 4.7% active; activity change, % at 57.5 µM; AID 743279; in the data active means activity change below about -50%; inconclusive means mostly about -30% to -49%
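THP-1 cells pretreated 1 hr with compounds (up to 57.5 uM final), then stimulated with LPS (250 ng/mL final) plus ATP (1.25 mM final); secreted IL-1B measured by AlphaLISA after 16 hr, decreased signal indicating inhibition.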
TDP1 cell noCPT: qHTS for Inhibitors of human tyrosyl-DNA phosphodiesterase 1 (TDP1): qHTS in cells in absence of CPT; DT40 Tdp1-/- hTDP1 cells, no CPT, ATP luminescence, 48 h; Potency, µM (top dose mostly 46.2 µM), without a hit: at the highest dose activity change, negative = growth inhibition, most hits filed as inhibitors; 420,000 tested, 15% active; AID 686978, 2013; further: potency means the concentration at half of the fitted maximal effect; nearly all actives have a fitted effect of over 55% in size
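Camptothecin absent (DMSO only). Human TDP1-complemented DT40 knockout cells, 400 cells/well, 37 °C for minimum 48 hr; ATP measured via CellTiter-Glo, 30 min dark incubation, luminescence.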
* hit, by the source's call; ? = inconclusive; . = not tested or not shown. Unless noted, the call rests on the fitted dose curve; in most records, active means well fitted curve in the direction sought with a large enough effect; inconclusive means small, poorly fitted or top-dose-only effect, or another doubt; inactive means no such curve, though single readings can be large; an effect the other way counts as inactive or inconclusive. Unless noted, on the % scale 0 is the no-effect control and ±100 the full control effect.

SMILES | DT40 TDP1 CPT | HT1080NT lethal | HT1080 IDH1KD tx | IL-1B inflam inh | TDP1 cell noCPT
O=C(COc1ccccc1-c1ccccc1)N/N=C/c1ccccn1 | 23µM* | -20% | -23% | 55 | 23µM*
CCc1ccc(Nc2n[n+](-c3ccccc3)c(-c3ccc(OC)c(Br)c3)s2)cc1 | 16µM* | -22% | -27% | ? | ?
COc1cccc(NC(=O)C2(C)CCN2C(=O)Cc2ccc(C(C)C)cc2)c1 (stereo not drawn) | 18µM* | -22% | -29% | 20 | ?
Cc1ccc(Cl)cc1N(C)C(=O)c1cc2ccc3cccnc3c2[nH]1 | 6.5µM* | . | . | . | 8.2µM*
CC(C)(C)c1ccc(C(=O)Nc2cccc(C(=O)N3CCOCC3)c2)cc1 | 15µM* | -4% | -14% | -5 | ?
O=C(CSc1ncnc2nc[nH]c12)Nc1nnc(SCc2ccc(Cl)c(Cl)c2)s1 | -28% | -17% | -11% | 19 | 18µM*
Cc1cc(C(=O)CN2C(=O)NC3(CCCCC3)C2=O)c(C)n1-c1ccc2c(c1)OCO2 | ? | -12% | -13% | ? | 21µM*
CCN(CC)C(=O)C1CCN(S(=O)(=O)c2ccc3c(c2)CCCN3C(=O)C2CCC2)CC1 | 7.3µM* | 4% | -1% | 43 | ?
CC(=O)N1CCc2cc(S(=O)(=O)NCC(=O)NCc3ccc(Cl)cc3)ccc21 | -16% | 0% | -13% | 16 | 2%
CCCCc1nnc(NC(=O)CN(C)S(=O)(=O)c2ccc(C)cc2)s1 | 0% | 11% | 1% | 36 | 6%
Cc1ccn2c(Nc3ccc4c(c3)OCO4)c(-c3ccc(N(C)C)cc3)nc2c1 | 13µM* | . | . | . | ?
Cc1nn(C)cc1CNC(=O)Nc1cccc(Cl)c1 | 18% | 0% | 2% | 52 | 6%
COc1ccc(NC(=O)C2CCCN(c3ncnc4onc(-c5ccc(F)cc5)c34)C2)cc1 (stereo not drawn) | ? | 0% | 7% | 0 | ?
Cc1ccc[n+](CC(=O)Nc2cccc([N+](=O)[O-])c2)c1 | 3% | -4% | -2% | -14 | ?
O=C(COc1ccccc1)N[C@@H]1c2ccccc2CC[C@H]1OCc1ccccc1 | ? | -28% | ? | -10 | 26µM*
C(=C\c1ccccc1)/CN1CCN(C(c2nnnn2-c2ccc3c(c2)OCCO3)C2CC2)CC1 (stereo not drawn) | 23µM* | -29% | ? | -21 | 15µM*
COCCC(=O)N1CCC(Oc2ccc(C(=O)N3CCCCC3COC)cc2)CC1 (stereo not drawn) | -9% | -3% | 1% | 12 | 17%
O=C(O)c1ccc2ccc3ccccc3c2c1 | 3% | 18% | 17% | 24 | 1%
O=C(NCc1ccccc1F)c1cc2ccccn2n1 | -17% | . | . | . | ?
O=C(c1cc(-c2cccc(Cl)c2)nc2ccccc12)N1CCCC1 | ? | -7% | -1% | -12 | ?
Cc1cccc(C(=O)N2CCc3cc(-c4csc(NC(=O)CN5CCCC5)n4)ccc32)c1 | ? | 21µM* | 16µM* | -5 | ?
CC(N)(COP(=O)(O)O)C(=O)O (stereo not drawn) | -18% | . | . | . | -8%
CC(C)C1OC(CCc2ccccc2)Cc2[nH][nH]c(=O)c21 (stereo not drawn) | -23% | ? | ? | -7 | 23µM*
O=C(Nc1ccncc1)c1cccc(S(=O)(=O)N2CCN(c3ccc(F)cc3)CC2)c1 | 21µM* | -15% | -24% | ? | 21µM*
O=C(CN1C(=O)/C(=C/c2ccco2)SC1=S)NC1CCS(=O)(=O)C1 (stereo not drawn) | -14% | -12% | -17% | -16 | 5%
SMILES | DT40 TDP1 CPT | HT1080NT lethal | HT1080 IDH1KD tx | IL-1B inflam inh | TDP1 cell noCPT
CCOC(=O)C1=CCN(Cc2ccccc2)CC1 | 41% | 19% | 9% | 23 | 0%
CNc1nc(NCc2ccccc2)c2ccccc2n1 | 13µM* | ? | ? | . | 4.6µM*
CC(=O)c1ccc(N2CCN(c3ncnc4c3cnn4-c3cc(Cl)ccc3C)CC2)cc1 | 2.6µM* | . | . | . | 5.8µM*
Cc1ccc(NC(=S)NCCN2CCOCC2)cc1F | -1% | 6% | 6% | 1 | 12%
O=S(=O)(c1ccccc1)N1CCN=C1SCc1ccc(Cl)c(Cl)c1 | 13µM* | ? | -29% | -29 | 18µM*
O=C(C1CC1)N1CCc2cc(S(=O)(=O)N(CCO)Cc3ccccc3)ccc21 | ? | -17% | ? | -8 | 23µM*
Cc1ccccc1Nc1nc(N)nc(COC(=O)c2c(C)noc2C)n1 | ? | 1% | -2% | -2 | -28%
Cc1c(NC(=O)CSc2nncn2-c2ccccc2)c(=O)n(-c2ccccc2)n1C | 24% | -1% | -2% | 1 | -3%
COc1cc(/C=N/NC(=O)c2cc(-c3cccc(Br)c3)nc3ccccc23)cc(OC)c1O | 21µM* | ? | 12µM* | 44 | ?
CCC(C)CN1C(=O)CN(S(C)(=O)=O)CC1(C)C(=O)Nc1c(C)cccc1C (stereo not drawn) | -24% | 18% | 23% | 0 | 2%
COc1ccc(Cl)cc1NC(=O)CSc1nc(-c2ccco2)cc(C(F)(F)F)n1 | 18µM* | . | . | . | 16µM*
CC(=O)N1N=C(c2ccccc2)OC12CCCC2 | -3% | 9% | 9% | 0 | -10%
COc1ccc2nc(N/C(N)=N/C(=S)Nc3ccccc3)nc(C)c2c1 | 26µM* | -7% | 0% | -87* | 8.2µM*
COc1cc(C(=O)NCCOc2cccc(C)c2)c(Br)c(OC)c1OC | -1% | 5% | 2% | -4 | -9%
COCCCNC(=O)c1sc2nc(C)c(C(=O)Nc3ccc(Cl)cc3)c(-c3ccc(Br)cc3)c2c1N | ? | . | . | . | -23%
CCOc1ccccc1C(=O)Nn1c(C2CCC2)nc2ccccc2c1=O | 9.2µM* | ? | -27% | 16 | 23µM*
COc1ccc(C2CC(=O)c3cc(OC)ccc3O2)cc1 (stereo not drawn) | -27% | 0% | -13% | -26 | ?
COc1ccccc1OCc1ccc(C(=O)c2ccccc2)cc1 | -15% | -17% | -1% | ? | ?
Cc1ccc(C)c(N(CC(=O)NC2CCCC2)C(=O)c2cc3cc4cc(C)ccc4nc3s2)c1 | 8.2µM* | 18% | -13% | 19 | 11µM*
